The structures appear in SMILES notation. Activity calls are given as the source filed them. The calls were made as follows: active = hit-call score of the fitted dose curve at least 0.9, where 1 is the maximum; inactive = score below 0.9.

The nature of the experiment: BSK_LPS_PGE2: BioMAP Diversity Plus: LPS Assay for Prostaglandin E2 (PGE2) Biomarker Activity (AID 2283082). The settings on record: primary human HUVEC with PBMC; actives raise or lower the signal. The procedure: BSK_LPS is a cell-based, multiplexed-readout assay that uses umbilical vein endothelium and peripheral blood mononuclear cells, a human vascular primary cell co-culture, with measurements taken at 24 hours after chemical dosing in a 96-well plate.BSK_LPS_PGE2 is an assay component measured in the BSK_LPS assay. It measures PGE2 antibody related to regulation of gene expression using ELISA technology.Data from the assay component BSK_LPS_PGE2 was analyzed into 1 assay endpoint. This assay endpoint, BSK_LPS_PGE2, was analyzed with bidirectional fitting relative to DMSO as the negative control and baseline of activity. Using a type of binding reporter, gain or loss-of-signal activity can be used to understand changes in the signaling as they relate to the gene PTGER2. Furthermore, this assay endpoint can be referred to as a primary readout, because this assay has produced multiple assay endpoints where this one serves a signaling function. To generalize the intended target to other relatable targets, this assay endpoint is annotated to the gpcr intended target family, where the subfamily is rhodopsin-like receptor.
The levels of cell surface (or secreted, indicated by the prefix "s") biomarker endpoints were measured by ELISA. Overt cytotoxicity to cells in confluent adherent cultures (all systems other than the BT system) was assessed by measuring total protein levels using sulforhodamine B (SRB) staining in parallel cultures at the time of biomarker measurements, indicated as SRB endpoints. For proliferation assays for adherent cell types, individual cell types are cultured at sub-confluence and relative cell numbers quantified by SRB staining at time points optimized for each system (48 h: 3C and CASM3C systems; 72 h: BT and HDF3CGF systems; 96 h: SAg system). SRB was performed by staining cells with 0.1% SRB after fixation with 10% TCA and reading wells at 560 nm.Viability and proliferation of PBMC (T cells) was quantified by Alamar Blue reduction for the SAg and BT systems. For PBMC viability (referred to as PBMC Cytotoxicity within the assay endpoint names), cells were plated (75,000/well in a 96-well plate) and then chemical samples added for 1 h before addition of activators, SEB and TSST-1 (20 ng/mL final concentration each). Cells were incubated for 90 h. Then, Alamar Blue (20 uL/well) (Invitrogen, Cat DAL1100) was added for 6 h, and the plates were read with a fluorescence microplate reader at 546/580 nm (excitation/emission). For PBMC proliferation, cells were plated and activated as above but incubated for only 16 h prior to addition of Alamar Blue. Plates were read after 6 h.
As for `O=C(N[C@@H](c1ccccc1)[C@@H]1CCCCN1)c1cccc(C(F)(F)F)c1Cl`, the AC50 (as a rule, the concentration at which the activity in the assay is half-maximal) was 4.91 µM (active).
For `COC(=O)[C@H]1[C@H]2C[C@@H]3c4[nH]c5cc(OC)ccc5c4CCN3C[C@H]2C[C@@H](OC(=O)c2cc(OC)c(OC)c(OC)c2)[C@@H]1OC`, the outcome was inactive.
On to `Cc1ccc(-c2cc(C(F)(F)F)nn2-c2ccc(S(N)(=O)=O)cc2)cc1`, for which the AC50 was 0.288 µM (active).
For the compound `CC(C)OC(=O)C(C)(C)Oc1ccc(C(=O)c2ccc(Cl)cc2)cc1`, the result was inactive.
Consider `CN(C)C(=O)NC1(c2ccccc2)CCN(CCC[C@]2(c3ccc(Cl)c(Cl)c3)CCCN(C(=O)c3ccccc3)C2)CC1`, for which the result was inactive.
For `O=NO`, the result was inactive.
On the same count and under the same terms, the same measure for `CCCC(=O)O`: “inactive”; for `CC(C)c1cccc(C(C)C)c1`: “inactive”.
Regarding `CCOCCOCCO`, the result was inactive.
On to `OCC(CO)n1cnc(-c2ccc(F)cc2)c1-c1ccnc(Oc2ccccc2)n1`, for which the AC50 is 0.356 µM (active).
As to `CC(COCC(C)OC(=O)c1ccccc1)OC(=O)c1ccccc1` (stereo not given), the outcome was inactive.
`CC(=O)CC(c1ccccc1)c1c(O)c2ccccc2oc1=O` (stereo not given): the outcome was inactive.
Regarding `C#CC(O)C(CC)CCCC` (stereo not given), the outcome was inactive.
`O=C1NC(=O)C(c2ccccc2)(c2ccccc2)N1`: the result was inactive.
On to `CCN(CC)CCOc1ccc(C(=C(Cl)c2ccccc2)c2ccccc2)cc1`, for which the AC50 was 8.26 µM (active).
For the compound `CC(C)(C)c1ccccc1`, the result was inactive.
Still for that read-out and setting: the same measure for `O=C(O)CN(CC(=O)O)CC(=O)O`: “inactive”; for `CCC(C)N(C)C(=O)c1cc2ccccc2c(-c2ccccc2Cl)n1` (stereo not given): “inactive”.
As to `Cc1c(C)c2c(c(C)c1O)CCC(C)(COc1ccc(CC3SC(=O)NC3=O)cc1)O2` (stereo not given), the AC50 was 32.5 µM (active).
With `CS(=O)(=O)c1ccc([C@@H](C[C@H]2CCC(=O)C2)C(=O)Nc2cnccn2)cc1Cl`, the outcome was inactive.
Consider `C/C=C/c1ccc(OC)cc1`, for which the outcome was inactive.
With `Nc1nc(Cl)nc2c1ncn2[C@H]1C[C@H](O)[C@@H](CO)O1`, the outcome was inactive.
Take `NC(=Nc1ccccc1)Nc1ccccc1`: the result was inactive.
Same read-out and setting: the same measure for `CCCCCCCCCCCCCCOS(=O)(=O)O`: “inactive”.
In the case of `Cc1cc(Cc2ccc(N)c(C)c2)ccc1N`, the outcome was inactive.
For the compound `COC(=O)CCCC(=O)OC`, the result was inactive.
Same read-out and setting: the same measure for `OCC(O)CO`: “inactive”; for `CN(C)CCCN(C)CCCN(C)C`: “inactive”.
Consider `Nc1nc(=S)c2[nH]cnc2[nH]1`, for which the AC50 was 20 µM (active).
For `CCCCCCCCCCCCCCCCO`, the result was inactive.
The same measure, in the same setting: the entry for `COC(=O)CCC(=O)OC` is “inactive”.
Still for that read-out and setting: the entry for `CC(=O)OCC(COC(C)=O)OC(C)=O` is “inactive”; for `Cc1cn([C@H]2C=C[C@@H](CO)O2)c(=O)[nH]c1=O` it is “inactive”; for `O=C(Oc1ccccc1)c1cccc(C(=O)Oc2ccccc2)c1` it is “inactive”.
Regarding `CC(C)c1cccc(C(C)C)c1NC(=O)NS(=O)(=O)c1cc(C(C)(C)O)co1`, the AC50 was 1.04 µM (active).
`Cn1cnc2c1c(=O)[nH]c(=O)n2C`: the outcome was inactive.
The same measure, in the same setting: the entry for `CC(=O)S[C@H](C(=O)N[C@H]1Cc2ccccc2[C@H]2CCC[C@@H](C(=O)O)N2C1=O)C(C)C` is “inactive”; for `CCCC[C@H]1CN(CC2CCOCC2)C(=O)OC12CCN(C1(C)CCN(C(=O)c3c(C)ncnc3C)CC1)CC2` it is “inactive”; for `NCCOCCOCCN` it is “inactive”.
Same read-out and setting: the entry for `COc1ccc(C(=O)Nc2nc3ccccc3c(NCc3ccccc3)c2C#N)cc1` is “inactive”.

The values are drawn from PubChem BioAssay (EPA / NIEHS).
